Test results reported in PubChem BioAssay (NCATS).
Several values for one entry are separate records, joined by “and”; a condition that tells them apart may be missing. Equal values may be shown once. Results filed as inconclusive are left out. Where a structure was tested more than once in an assay, its records may differ in their call. Activity calls are given as the source filed them. Unless noted, calls follow the shape of the dose curve; as a rule, active = well fitted curve in the direction sought with a large enough effect; inconclusive = small, poorly fitted or top-dose-only effect, or another doubt; inactive = no such curve, though single readings can be large; an effect the other way counts as inactive or inconclusive.

What was measured:
[1] = target: Cytochrome P450 3A4 (Homo sapiens) (UniProt P08684); assay: qHTS Assay for Activators of Cytochrome P450 3A4 (AID 885); also: nearly all actives have a fitted effect of over 65% in size
Procedure, shortened: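 Steps: enzyme/substrate mix dispensed; compound added, 10 min RT; NADPH regeneration solution added, 60 min RT; luciferin detection buffer stops reaction; 20 min later luminescence measured.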

[2] = Confirmation and Secondary Assay for Modulators of Hemoglobin Beta Chain Splicing at IVS2 654 locus (AID 910); also: % of control where 0% means no effect
Procedure, shortened: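 HeLa cells stably carrying EGFP interrupted by mutant beta-globin IVS2-654 intron (CMV-driven) were treated with compound for 2 days at 37C; corrected splicing was scored as total peak GFP intensity per well (488 nm excitation, 500-520 nm emission).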

[3] = Confirmation and Secondary Assay for Modulators of Hemoglobin Beta Chain Splicing at IVS2 705 locus (AID 930);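 also: HeLa cells stably expressing the EGFP-705 splicing reporter; GFP fluorescence per well restored by corrected splicing of the IVS2-705 intron in EGFP; % of control where 0% means no effect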
Procedure, shortened: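 Read-out: total peak GFP fluorescence per well (488 nm excitation, 500-520 nm emission) by laser-scanning cytometry. Cells: HeLa EGFP-705 splicing reporter, 2 days compound exposure in Optimem/2% FCS.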

[4] = qHTS Assay for Lipid Storage Modulators (AID 1519; calls by dose curve; as to activity change, negative = inhibition: % is scaled to controls: 0 for no effect and ±100 for the full control effect); conditions: Drosophila S3 cells, BODIPY lipid droplet/cell ratio, laser cytometry, cells loaded with oleic acid; for activity change, negative = inhibition: at 57.5 µM (top of the series)
Procedure, shortened: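 Cells seeded at 5,000 per well were treated with compounds over a concentration series and loaded with oleic acid (400 uM, as added). Lipid droplet fluorescence (488 nm excitation, 500-530 nm channel) was read by laser-scanning cytometry and normalized to 20 uM Triacsin C.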

[5] = target: DNA dC->dU-editing enzyme APOBEC-3G (Homo sapiens) (UniProt Q9HC16); assay: qHTS for inhibitors of Vif-A3G interactions: Validation (AID 588379); also: 0% is about no effect
Procedure, shortened: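 HeLa cells stably expressing Vif and A3G-eYFP, 700 cells/well, incubated overnight at 37 deg C, then exposed to compound overnight at 37 deg C. Inhibition of Vif-mediated degradation read as increased yellow fluorescence (Ex 488/Em 500-530) by laser-scanning cytometry.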

[6] = target: Cytochrome P450 3A4 (Homo sapiens) (UniProt P08684); assay: qHTS Assay for Inhibitors and Substrates of Cytochrome P450 3A4 (AID 884); also: nearly all actives have a fitted effect of over 50% in size; also: potency is read from the fitted curve at half-maximal effect; as to activity change, negative = inhibition: % is scaled to controls: 0 for no effect and ±100 for the full control effect
Procedure, shortened: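 20 nM human CYP3A4 with 25 uM Luciferin-PPXE (at KM) in 200 mM KPO4, preincubated 10 min with compound; NADPH regeneration started a 60 min RT reaction. Luciferin detected by luminescence, normalized to 57 uM ketoconazole as full inhibition.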

[7] = target: Cytochrome P450 2D6 (Homo sapiens) (UniProt P10635); assay: Cytochrome P450 family 2 subfamily D member 6 (CYP2D6) small molecule antagonists: luciferase biochemical (cell-free) qHTS assay (AID 1645840; active = well fitted curve in the direction sought with a large enough effect in the repeat runs; an effect the other way counts as inactive or inconclusive; also: nearly all actives have a fitted effect of over 55% in size; also: potency is read from the fitted curve at half-maximal effect; as to activity change, negative = inhibition: % is scaled to controls: 0 for no effect and ±100 for the full control effect)
Procedure, shortened: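 P450-Glo luminescent screen: recombinant CYP2D6 enzyme–proluciferin substrate mix preincubated with compound 10 min at room temperature, then NADPH regeneration added for 1 h at room temperature. Detection reagent added for 20 min; luciferin light read as relative luminescence units.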

[8] = target: Cytochrome P450 2C9 (Homo sapiens) (UniProt P11712); assay: Cytochrome P450 family 2 subfamily C member 9 (CYP2C9) small molecule antagonists: luciferase biochemical (cell-free) qHTS assay (AID 1645842; active = well fitted curve in the direction sought with a large enough effect in the repeat runs; an effect the other way counts as inactive or inconclusive; also: nearly all actives have a fitted effect of over 55% in size; also: potency is read from the fitted curve at half-maximal effect; as to activity change, negative = inhibition: % is scaled to controls: 0 for no effect and ±100 for the full control effect)
Procedure, shortened: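 Luminescence, after 20 min with luciferin detection reagent, reflected CYP2C9 turnover during a 1 h NADPH-driven reaction at 37C. Enzyme-substrate mix contained 0.4% bovine serum albumin and was preincubated with compound 10 min at room temperature.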

[9] = target: Glutathione peroxidase 1 (Homo sapiens) (UniProt P07203); assay: Primary qHTS Assay for Inhibitors of Recombinant Selenoprotein Glutathione Peroxidase 1 (GPX1) (AID 1845191); also: % is scaled to controls: 0 for no effect and ±100 for the full control effect; nearly all actives have a fitted effect of over 65% in size
Procedure, shortened: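 Recombinant GPX1 (10 nM final) was preincubated with compound for 30 min at room temperature, then reacted with 1 mM GSH, 0.5 mM CHP, 0.5 mM NADPH and 100 nM glutathione reductase; NADPH fluorescence (340/450 nm) was read at 0 and 15 min.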

[10] = Confirmatory qHTS to identify inhibitors of SARS-CoV-2 cell entry (AID 1645844; calls by dose curve; also: % is scaled to controls: 0 for no effect and ±100 for the full control effect; nearly all actives have a fitted effect of over 45% in size)
Procedure, shortened: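 HEK293-ACE2 cells (Expi293F stably expressing human ACE2) were pretreated with compounds for 1 hr at 37C, then infected with MLV-based particles carrying Wuhan-Hu-1 spike (C-terminal 19-aa truncation). Luciferase luminescence read after 48 hr; normalized to spike PP (100%) and bald PP (0%).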

[11] = Cytotoxicity counterscreen for inhibitors of SARS-CoV-2 cell entry (AID 1645845; calls by dose curve; also: nearly all actives have a fitted effect of over 50% in size); conditions: outcome: dose series up to 57.1 µM unless noted
Procedure, shortened: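 Expi293F/hACE2 cells seeded overnight; cpd pin-transferred in DMSO, 1 h preincubation, + media, 48 h 37 C 5% CO2; ATPLite 1step luminescence; normalized to cells and no cells.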

[12] = Primary qHTS to identify inhibitors of SARS-CoV-2 cell entry (AID 1645846; calls by dose curve; also: nearly all actives have a fitted effect of over 45% in size); conditions: SARS-CoV-2 pseudovirus cell entry assay, luminescence; activity change, negative = inhibition: at 57.1 µM (top of the series) unless noted
Procedure, shortened: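 Using luciferase-reporting pseudoviruses carrying Wuhan-Hu-1 spike, the screen tracks entry into stably ACE2-expressing cells over 48 hr. Activity is expressed relative to spike particles versus particles lacking any fusion protein.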

[13] = VSVG counterscreen qHTS to identify inhibitors of SARS-CoV-2 cell entry (AID 1645847; calls by dose curve; also: % is scaled to controls: 0 for no effect and ±100 for the full control effect; nearly all actives have a fitted effect of over 65% in size)
Procedure, shortened: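 Entry of VSV-G pseudotyped particles into human ACE2-expressing HEK293 cells was measured by luciferase luminescence 48 h after infection, with compound added 1 h beforehand.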

[14] = measured here: cell count channel max response
[15] = measured here: lipid channel max response

Cytochrome P450 2D6 (Homo sapiens), sequence (P10635 whole entry, looked up): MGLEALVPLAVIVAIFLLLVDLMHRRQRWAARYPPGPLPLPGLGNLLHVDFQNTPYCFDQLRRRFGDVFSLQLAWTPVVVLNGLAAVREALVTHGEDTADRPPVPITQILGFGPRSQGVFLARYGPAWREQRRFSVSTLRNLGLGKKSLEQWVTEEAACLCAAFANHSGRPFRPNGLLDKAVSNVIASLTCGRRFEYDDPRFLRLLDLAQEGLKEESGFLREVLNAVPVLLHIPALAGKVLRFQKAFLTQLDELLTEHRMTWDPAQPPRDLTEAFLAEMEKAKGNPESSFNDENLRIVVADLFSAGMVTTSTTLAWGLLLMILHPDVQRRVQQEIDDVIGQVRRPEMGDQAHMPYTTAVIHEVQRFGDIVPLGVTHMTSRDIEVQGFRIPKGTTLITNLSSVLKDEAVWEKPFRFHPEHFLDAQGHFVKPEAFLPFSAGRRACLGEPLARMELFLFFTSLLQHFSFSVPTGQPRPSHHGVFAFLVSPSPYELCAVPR
DNA dC->dU-editing enzyme APOBEC-3G (Homo sapiens), sequence (Q9HC16 whole entry, looked up): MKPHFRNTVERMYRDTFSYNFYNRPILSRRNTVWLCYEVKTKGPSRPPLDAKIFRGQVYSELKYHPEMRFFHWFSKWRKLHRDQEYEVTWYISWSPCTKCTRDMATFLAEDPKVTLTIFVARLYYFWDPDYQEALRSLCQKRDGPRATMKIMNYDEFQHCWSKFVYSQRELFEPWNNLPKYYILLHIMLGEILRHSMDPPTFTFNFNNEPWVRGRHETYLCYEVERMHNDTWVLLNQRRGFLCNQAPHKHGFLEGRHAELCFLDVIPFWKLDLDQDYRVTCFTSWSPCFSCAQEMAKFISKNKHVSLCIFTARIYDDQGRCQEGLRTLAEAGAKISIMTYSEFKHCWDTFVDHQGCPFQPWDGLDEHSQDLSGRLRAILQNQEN
Cytochrome P450 3A4 (Homo sapiens), sequence (P08684 whole entry, looked up): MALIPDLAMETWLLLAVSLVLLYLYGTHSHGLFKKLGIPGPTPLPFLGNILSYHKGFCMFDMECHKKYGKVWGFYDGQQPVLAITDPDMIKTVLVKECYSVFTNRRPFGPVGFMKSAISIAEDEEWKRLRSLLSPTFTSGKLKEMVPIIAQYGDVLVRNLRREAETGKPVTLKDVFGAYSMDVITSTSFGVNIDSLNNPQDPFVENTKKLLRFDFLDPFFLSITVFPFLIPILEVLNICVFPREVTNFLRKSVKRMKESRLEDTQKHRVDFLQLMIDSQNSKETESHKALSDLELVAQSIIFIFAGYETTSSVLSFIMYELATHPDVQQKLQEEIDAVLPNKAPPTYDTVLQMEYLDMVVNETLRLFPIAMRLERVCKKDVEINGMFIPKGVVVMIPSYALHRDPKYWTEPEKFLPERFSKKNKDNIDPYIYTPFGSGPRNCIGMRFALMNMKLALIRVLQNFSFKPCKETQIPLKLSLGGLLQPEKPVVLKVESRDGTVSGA
Cytochrome P450 2C9 (Homo sapiens), sequence (P11712 whole entry, looked up): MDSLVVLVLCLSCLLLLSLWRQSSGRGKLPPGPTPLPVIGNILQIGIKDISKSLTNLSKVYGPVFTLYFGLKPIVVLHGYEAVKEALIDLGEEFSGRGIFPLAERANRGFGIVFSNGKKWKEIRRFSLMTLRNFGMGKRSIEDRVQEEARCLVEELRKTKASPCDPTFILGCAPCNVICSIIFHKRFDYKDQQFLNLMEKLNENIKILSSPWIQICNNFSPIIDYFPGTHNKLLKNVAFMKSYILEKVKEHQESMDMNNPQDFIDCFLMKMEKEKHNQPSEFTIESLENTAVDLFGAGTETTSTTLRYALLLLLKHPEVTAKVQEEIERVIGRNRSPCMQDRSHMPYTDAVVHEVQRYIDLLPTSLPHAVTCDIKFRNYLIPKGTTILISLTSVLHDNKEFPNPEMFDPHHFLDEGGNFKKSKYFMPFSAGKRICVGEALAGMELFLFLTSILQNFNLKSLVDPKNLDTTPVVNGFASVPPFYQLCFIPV
Glutathione peroxidase 1 (Homo sapiens), sequence (P07203 whole entry, looked up): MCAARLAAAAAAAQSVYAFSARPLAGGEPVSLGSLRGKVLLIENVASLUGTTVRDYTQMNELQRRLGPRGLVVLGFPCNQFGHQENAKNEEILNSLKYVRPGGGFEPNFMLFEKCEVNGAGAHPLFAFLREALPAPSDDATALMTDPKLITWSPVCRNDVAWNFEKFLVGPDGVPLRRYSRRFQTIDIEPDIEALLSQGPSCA

Which Potency [1] does the source give for `O=c1cccc2n1CC1CNCC2C1` (stereo not given) here?
Its Potency is “inactive”.

And the Potency [2]?
The Potency was “inactive”.

What about the Potency [3] of the same compound?
Its Potency is “inactive”.

And the activity change, negative = inhibition [4]?
Its activity change, negative = inhibition is 8.73% (inactive).

And the max response [4, 14]?
The max response was 7.65%.

And the max response [4, 15]?
The max response was 18%.

And the outcome [5]?
The outcome was “inactive”.

With `CC(=O)OC1CC(OC(C)=O)[C@]2(C)C(CC(OC(C)=O)[C@]3(C)C2CC[C@@]2(C)C(c4ccoc4)C(=O)C4O[C@]432)C1(C)C` (stereo not given in full) as the compound, how does the Potency [6] read?
The Potency was 3.98 µM (active).

What about the Potency [1] of the same compound?
The Potency was “inactive”.

What about the Potency [2] of the same compound?
The Potency was “inactive”.

What about the Potency [3] of the same compound?
The Potency was “inactive”.

And the activity change, negative = inhibition [4]?
Its activity change, negative = inhibition is -15.3% (inactive).

And the max response [4, 14]?
The max response was -13.1%.

What about the max response [4, 15] of the same compound?
Its max response is -24.4%.

For `OC[C@@H]1CCCN2CCCC[C@@H]12`, which Potency [6] is on record?
Its Potency is “inactive”.

And the activity change, negative = inhibition [4]?
Its activity change, negative = inhibition is -9.64% (inactive).

And the max response [4, 14]?
The max response was -24.5%.

What about the max response [4, 15] of the same compound?
The max response was -31.5%.

And the outcome [5]?
Its outcome is “inactive”.

Which Potency [6] does the source give for `CC[C@H]1C2CC3[C@@H]4N(C)c5ccccc5[C@]45C[C@@H](C2[C@H]5O)N3[C@@H]1O` (stereo not given in full) here?
Its Potency is “inactive”.

And the activity change, negative = inhibition [4]?
Its activity change, negative = inhibition is -0.775% (inactive).

And the max response [4, 14]?
Its max response is 15.3%.

And the max response [4, 15]?
Its max response is 14.3%.

And the outcome [5]?
The outcome was “inactive”.

Which Potency [6] does the source give for `CC(=O)N1CC2CC(C1)c1cccc(=O)n1C2` (stereo not given) here?
The Potency was “inactive”.

And the activity change, negative = inhibition [4]?
The activity change, negative = inhibition was -4.96% (inactive).

And the max response [4, 14]?
Its max response is -29.2%.

And the max response [4, 15]?
The max response was -33.4%.

And the outcome [5]?
Its outcome is “inactive”.

For `CC1(C)C(=O)C=C[C@@]2(C)C1=C(O)C(=O)[C@@]1(C)C2CC[C@@]2(C)C(c3ccoc3)C[C@H]3O[C@@]321` (stereo not given in full), which Potency [6] is on record?
Its Potency is 0.501 µM (active).

What about the Potency [1] of the same compound?
Its Potency is “inactive”.

And the Potency [3]?
Its Potency is “inactive”.

What about the activity change, negative = inhibition [4] of the same compound?
Its activity change, negative = inhibition is 0.256% (inactive).

What about the max response [4, 14] of the same compound?
Its max response is 0.732%.

What about the max response [4, 15] of the same compound?
Its max response is 3.61%.

For `COc1cc(C2c3cc4c(cc3C(OC(C)=O)[C@H]3COC(=O)C23)OCO4)cc(OC)c1OC` (stereo not given in full), which Potency [6] is on record?
The Potency was “inactive and 1.26 µM (active)”.

And the Potency [1]?
Its Potency is “inactive”.

And the Potency [2]?
The Potency was “inactive”.

What about the Potency [3] of the same compound?
The Potency was “inactive”.

And the activity change, negative = inhibition [4]?
The activity change, negative = inhibition was 0.38% (inactive) and 4.56% (inactive).

And the max response [4, 14]?
Its max response is 26.1% and 10%.

And the max response [4, 15]?
The max response was 22.6% and 16.4%.

Which Potency [7] does the source give for `CCN1CCN(C(c2ccc(Cl)cc2)c2ccc(Cl)cc2)CC1` here?
The Potency was 0.952 µM (active).

And the Potency [8]?
Its Potency is “inactive”.

And the Potency [9]?
Its Potency is “inactive”.

Which results are given for `CCN=C1Nc2ccc(Cl)cc2C(C)(c2ccccc2)O1` (stereo not given)?
Potency [7]: 10.7 µM (active); Potency [8]: 9.52 µM (active)

With `Cc1ccccc1[C@@H](C(=O)NC1CCCCC1)N(C(=O)Cn1ccnc1C)c1cccc(F)c1` as the compound, how does the Potency [8] read?
Its Potency is “inactive”.

Which Potency [7] does the source give for `CCN(CC)N(O)N=O` here?
The Potency was “inactive”.

What about the Potency [8] of the same compound?
The Potency was “inactive”.

For `O=C(Nc1cccnc1)c1cc(-c2ccnc(F)c2)ccc1OCc1ccccc1`, which Potency [10] is on record?
The Potency was “inactive”.

And the Potency [11]?
Its Potency is “inactive”.

What about the activity change, negative = inhibition [12] of the same compound?
Its activity change, negative = inhibition is -5.26%.

And the Potency [13]?
The Potency was “inactive”.

Which Potency [6] does the source give for `CCCCCCC(C)OC(=O)COc1ccc(Cl)cc1Cl` (stereo not given) here?
Its Potency is “inactive”.

And the Potency [2]?
The Potency was “inactive”.

What about the Potency [3] of the same compound?
Its Potency is “inactive”.

And the activity change, negative = inhibition [4]?
Its activity change, negative = inhibition is 1.06% (inactive).

And the max response [4, 14]?
The max response was 1.5%.

What about the max response [4, 15] of the same compound?
The max response was 2.82%.
